Shown are actives, neighbours in structure and some others; about 2.9% of the full set was active somewhere.
PAFAH1B3 inh: PAFAH1B3 (human) inhibition; Q15102; hit rate 0.28% among 340,000; AID 492972; inhibition, % at 3.39 µM; recombinant PAFAH1B3, FP-rhodamine probe, fluorescence polarization;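 active = inhibition above the screen-wide average of all tested compounds plus 3 SD, cut at about 25% in these data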
PME-1 primary: blocks human protein phosphatase methylesterase 1 | Q9Y570 | recombinant PME-1, FP-Rh probe fluorescence polarization | inhibition, % at 5.9 µM | hit rate 0.53% among 320,000 | AID 2130;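 active = inhibition above the campaign mean of all compounds plus 3 SD, cut at about 26% in these data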;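 note: competitive labeling of PME-1 active site by serine hydrolase directed probe; inhibitors block probe labeling so polarization falls and inhibition rises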
Fam108B counter: blocks mouse Fam108B hydrolase in RBBP9 counter-screen. recombinant Fam108B, FP-Rh probe fluorescence polarization. inhibition, % at 9.51 µM. hit rate 0.33% among 300,000;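 active = inhibition above the screen mean inhibition plus 3 SD, computed separately per campaign, cut at about 18% in these data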;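 note: inhibitors lower polarization as less probe binds the enzyme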
PAFAH1B2 inh: blocks human PAF acetylhydrolase 1b catalytic subunit 2. P68402. hit rate 1.2% among 340,000. recombinant PAFAH1B2, FP-rhodamine activity probe, fluorescence polarization. inhibition, % at 3.39 µM. AID 492953;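 active = inhibition above the mean of all tested compounds plus 3 SD, cut at about 24% in these data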
Target sequence (P68402 whole entry, looked up): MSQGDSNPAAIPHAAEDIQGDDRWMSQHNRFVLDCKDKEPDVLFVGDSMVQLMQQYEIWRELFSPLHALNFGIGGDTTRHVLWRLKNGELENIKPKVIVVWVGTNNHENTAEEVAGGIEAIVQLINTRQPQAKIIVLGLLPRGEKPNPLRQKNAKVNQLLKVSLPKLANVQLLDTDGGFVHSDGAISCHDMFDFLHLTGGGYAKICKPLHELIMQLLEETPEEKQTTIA
PAFAH2 FP inh: inhibitors of human PAFAH2; Q99487; inhibition, % at 3.39 µM; hit rate 0.99% among 340,000; recombinant PAFAH2, FP-rhodamine activity probe, fluorescence polarization; AID 492956;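 active = inhibition above the mean over all tested compounds plus 3 SD, cut at about 30% in these data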;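 note: inhibitors block probe labeling of enzyme so polarization drops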
pPAFAH FP inh: inhibitors of human plasma PAF acetylhydrolase (pPAFAH) | AID 463082 | inhibition, % at 3.39 µM | Q13093 | recombinant pPAFAH, FP-rhodamine probe fluorescence polarization | hit rate 1.5% among 330,000;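 active = inhibition above the mean inhibition across the screen plus 3 SD, cut at about 25% in these data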;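 note: inhibitors block binding of the rhodamine activity-based probe so polarization drops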
Target sequence (Q13093 whole entry, looked up): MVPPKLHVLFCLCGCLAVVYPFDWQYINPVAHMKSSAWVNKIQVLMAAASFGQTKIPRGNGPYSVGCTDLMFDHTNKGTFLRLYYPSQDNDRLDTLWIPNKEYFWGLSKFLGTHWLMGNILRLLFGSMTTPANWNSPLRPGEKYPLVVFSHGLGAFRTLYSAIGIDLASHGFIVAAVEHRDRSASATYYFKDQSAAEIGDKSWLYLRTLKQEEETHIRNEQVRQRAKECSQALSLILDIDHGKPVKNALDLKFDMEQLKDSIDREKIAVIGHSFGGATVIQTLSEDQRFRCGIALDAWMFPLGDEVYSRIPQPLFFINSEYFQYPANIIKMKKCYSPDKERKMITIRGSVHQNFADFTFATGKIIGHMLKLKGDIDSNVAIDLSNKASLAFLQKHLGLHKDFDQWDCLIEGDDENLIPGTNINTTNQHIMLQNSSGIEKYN
Of the large screens only hits and unclear results are named; the others gave an inactive call.

Cc1ccc(NC(=O)c2cc(N3C(=O)C4CC=CCC4C3=O)ccc2N2CCOCC2)cc1Cl (stereo not drawn)	pPAFAH FP inh 26
Cc1nc2ccccc2n1CCOc1ccc([N+](=O)[O-])cc1	pPAFAH FP inh 30
C/C(=N/NC(=O)c1cc2ccccc2cc1O)c1ccco1	pPAFAH FP inh 40
Cc1cccc(N2CCN(S(=O)(=O)c3cccs3)CC2)c1C	none
O=C(COc1ccc(-c2ccccc2)cc1)NNC(=O)Nc1ccccc1	none (no result: Fam108B counter)
CC1CCN(c2ccccc2NC(=O)c2cc([N+](=O)[O-])ccc2N2CCOCC2)CC1	PAFAH1B2 inh 27
O=C(OCc1nnc(-c2ccccc2)o1)c1ccc(-n2cnnn2)cc1	none
O=C(/C=C/c1ccccc1)Oc1ccccc1C(=S)N1CCOCC1	none
CCc1c(C)nc2ncnn2c1N1CCCC(C(=O)NCc2cccs2)C1 (stereo not drawn)	none
O=C(NCCCN1CCOCC1)c1ccc(NS(=O)(=O)c2ccccc2)cc1	none
COc1ccc(NS(=O)(=O)c2ccc(N3CCOCC3)c(NC(=O)c3cccc(F)c3)c2)cc1	pPAFAH FP inh 32.8
O=C(NCCC1=CCCCC1)c1ccc(Cl)c(S(=O)(=O)Nc2ccccc2)c1	PAFAH1B2 inh 27.9
Cc1ccc(NC(=O)c2cc(S(=O)(=O)N3CCCCC3)ccc2N2CCOCC2)cc1S(=O)(=O)N(C)C	PAFAH1B3 inh 26, PAFAH1B2 inh 27 (no result: PME-1 primary, Fam108B counter, pPAFAH FP inh)
CCC(C)Nc1nc(-c2ccc3c(c2)NC(=O)CO3)cs1 (stereo not drawn)	pPAFAH FP inh 25.1
O=c1[nH]c(SCc2ccc(Cl)cc2)nc2c1CCC2	PAFAH1B2 inh 52, pPAFAH FP inh 26
COc1ccc(S(=O)(=O)Oc2cccc(/C=N/N=C3/NC(=O)C(CC(=O)O)S3)c2)cc1 (stereo not drawn)	PAFAH1B2 inh 28.4
COc1cccc(NC(=O)CCSc2nnc3scc(-c4ccccc4)n23)c1	none
COc1ccc(CN2C(=O)c3ccccc3C2C(=O)NC2CCC(C)CC2)c(OC)c1 (stereo not drawn)	PAFAH1B2 inh 25.7
Cc1ccc(NC(C)c2cc(Cl)ccc2O)cc1 (stereo not drawn)	PAFAH1B2 inh 28
COc1ccc(OC)c(/C=C2\SC(N3CCCC(C)C3)=NC2=O)c1 (stereo not drawn)	pPAFAH FP inh 27.4
CCOc1ccc2nc(SCC(=O)Nc3ccc4c(c3)OCCO4)[nH]c2c1	PME-1 primary 27.4
Cc1cccc(OCCC(=O)OCC(=O)Nc2c(C)nn(-c3ccccc3)c2C)c1	pPAFAH FP inh 29.1
O=C(NNS(=O)(=O)c1ccc(F)cc1)c1cc(Cl)ccc1O	PAFAH1B2 inh 26.2 (no result: PME-1 primary, Fam108B counter, pPAFAH FP inh)
CC(C)CCN1CC(C(=O)NC(C)C)CC1=O (stereo not drawn)	none
Oc1c(Cl)cc(Cl)cc1/C=N/c1nc(-c2ccc(Cl)cc2)cs1	PAFAH1B2 inh 48.4
O=C(N/N=C\c1ccccc1F)c1ccc(-c2ccccc2)cc1	none (no result: PME-1 primary, Fam108B counter, pPAFAH FP inh)
Cc1cccc(-c2ncc(CN3CCCC(CO)(Cc4cccc(Cl)c4)C3)cn2)c1 (stereo not drawn)	none
CCOc1ccc(NC(=O)N2CCC(NC(=O)c3ccco3)CC2)cc1	none
N=c1c(S(=O)(=O)c2ccc(Cl)cc2)cc2c(=O)n3ccccc3nc2n1CCN1CCOCC1	PAFAH1B2 inh 37
C#Cc1ccc([C@@H]2C=C(C(=O)N3CCN(Cc4ccccc4)CC3)O[C@H](OCCCCO)C2)cc1	none
COc1ccc(-c2nnc3sc(-c4ccco4)nn23)cc1OC	none
COC(=O)CNC(=O)C1Nc2ccccc2C2C=CCC12 (stereo not drawn)	none
Cc1cc(C)cc(OCCNC(=O)c2ccc(Br)cc2)c1	none
CCc1ccc(C(CC(=O)c2ccc(Cl)cc2)C(=O)O)cc1 (stereo not drawn)	none
COc1ccc2c(CC(=O)OCC(=O)Nc3cccc(C)c3)coc2c1	pPAFAH FP inh 33 (no result: Fam108B counter)
CC(=O)N1CC(C)Sc2ccc(S(=O)(=O)NC3CCCCC3)cc21 (stereo not drawn)	none
CCOC(=O)N1CCC(=NNC(=O)c2cc3ccccc3cc2O)CC1	pPAFAH FP inh 27
Cc1ccc(O)c(O)c1	none (no result: PAFAH1B3 inh, PAFAH1B2 inh, PAFAH2 FP inh)
CC(C)NC(=O)[C@]1(C)CCC[C@@]2(C)C3CC[C@@]4(C)C[C@]3(CCC21)CC4=O (stereo partly drawn)	none (no result: Fam108B counter)
CCOc1ccc(OCCC(=O)OCC(=O)Nc2cc(C)nn2-c2ccccc2)cc1	none
COc1ccc2nc(SCC(N)=O)cc(C)c2c1	none
O=C(Cn1nc(Br)nc1Br)c1ccccc1	PAFAH1B3 inh 47, PAFAH1B2 inh 29, PAFAH2 FP inh 52
Cc1ccc(SCCNC(=O)c2ccc(C)c([N+](=O)[O-])c2)cc1	none
COc1cc2c(C(F)(F)F)c(-c3ccc(C#N)cc3)oc(=O)c2cc1OC	none (no result: PME-1 primary, Fam108B counter)
Cc1cccc(NC(=S)NNC(=O)c2cccc([N+](=O)[O-])c2)c1	none
O=c1cc(-c2ccccc2)nc(SCc2ccc(Cl)cc2)[nH]1	PAFAH1B2 inh 24
CCCCn1c(/C=C/c2ccco2)nc2ccccc21	none
C/C(=N\Nc1nc2ccccc2s1)c1cccs1	PME-1 primary 31.7
COc1ccccc1NC(=O)c1c([N+](=O)[O-])c(C(C)(C)C)nn1C	pPAFAH FP inh 31
C(=C\c1nccc2c1[nH]c1ccccc12)/c1ccccc1	none
Clc1ccc(-c2nnc(-c3ccccc3Cl)o2)cc1	none
COc1cccc2[nH]c3c(N4CCCCC4)ncnc3c12	none
CC(=O)NS(=O)(=O)c1ccc(NC(=O)CC23CC4CC(CC(Br)(C4)C2)C3)cc1	PAFAH1B2 inh 25
Cc1cc(=O)n2[nH]c(SCc3ccc(Cl)cc3)nc2n1	PAFAH1B2 inh 50, pPAFAH FP inh 26
CCN1C(=O)/C(=C/C=C2\N(CC)c3cc(S(=O)(=O)N(C)C)ccc3N2c2ccccc2)SC1=S	PAFAH1B3 inh active, PAFAH1B2 inh 151.4
Cc1cc(C)n(-c2ccc(C(=O)OCC(=O)NCc3ccc(F)cc3)cc2)n1	pPAFAH FP inh 28
Cc1cccc(C)c1OCC(=O)Nc1ccc(S(=O)(=O)Nc2ccccn2)cc1	none
Oc1ccc(-c2nc3ccccc3s2)c(O)c1	none
Clc1ccc(Cn2c(/C=C/c3ccco3)nc3ccccc32)cc1	pPAFAH FP inh 32.8
Cc1ccc([C@@H]2[C@@H]3C(=O)N(C)C(=O)[C@@H]3[C@]3(C)C(=O)N(Cc4ccccn4)CC(=O)N23)o1	none
COc1cc(CNC(=O)CCCC(=O)c2ccccc2)cc(OC)c1OC	none
Cc1nnc(SCc2ccccc2)[nH]c1=O	pPAFAH FP inh 34
COc1cccc(OCC(=O)NCC2CCCO2)c1 (stereo not drawn)	none (no result: PME-1 primary, Fam108B counter)
Cc1cccc(N(C)S(=O)(=O)c2cc3c(cc2C)n(C)c(=O)c(=O)n3C)c1	none
